From PubChem BioAssay (NCATS)
Where “and” joins values, the source holds several entries; their conditions need not be identical. Identical values can stand only once. Records with an inconclusive call do not appear. Calls of active or inactive are those of the source. Unless noted, the call rests on the fitted dose curve; in most records, active means well fitted curve in the direction sought with a large enough effect; inconclusive means small, poorly fitted or top-dose-only effect, or another doubt; inactive means no such curve, though single readings can be large; an effect the other way counts as inactive or inconclusive.

Assays:
[1] = qHTS for Inhibitors of the Functional Ribonucleoprotein Complex (vRNP) of Lassa (LASV) Arenavirus: LASV Primary Screen - GLuc reporter signal (AID 1347082; calls by dose curve; tested in HEK293 reporter line; further: nearly all actives have a fitted effect of over 60% in size)
[2] = qHTS for Inhibitors of the Functional Ribonucleoprotein Complex (vRNP) of Lassa (LASV) Arenavirus: Viability assay - alamar blue signal for LASV Primary Screen (AID 1347083; calls by dose curve; tested in HEK293 reporter line; further: nearly all actives have a fitted effect of over 80% in size)
[3] = qHTS for Inhibitors of the Functional Ribonucleoprotein Complex (vRNP) of Lymphocytic Choriomeningitis Arenaviruses (LCMV): Viability assay - alamar blue signal for LCMV Primary Screen (AID 1347085; calls by dose curve; tested in HEK293 reporter line; further: nearly all actives have a fitted effect of over 80% in size)
[4] = target: Nucleoprotein (Lymphocytic choriomeningitis virus (strain Armstrong)) (UniProt P09992); experiment: qHTS for Inhibitors of the Functional Ribonucleoprotein Complex (vRNP) of Lymphocytic Choriomeningitis Arenaviruses (LCMV): LCMV Primary Screen - GLuc reporter signal (AID 1347086; calls by dose curve; further: nearly all actives have a fitted effect of over 70% in size)
CRL-7250 = normal cell line; experiment: qHTS assay to identify novel small-molecules to repurpose for Merkel cell carcinoma treatment (AID 1296009); details: MCC and control cell lines, CellTiter-Glo viability, 72 h; series mostly up to 92 µM; further: nearly all actives have a fitted effect of over 60% in size
Summary of the method: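 Cell viability measured by CellTiter-Glo following 72 hr compound treatment at 37 degree celsius, with NPC and MIPE libraries tested in 8- and 11-point concentration series.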

[5] = target: Cytochrome P450 2C9 (Homo sapiens) (UniProt P11712); experiment: qHTS Assay for Inhibitors and Substrates of Cytochrome P450 2C9 (AID 883); further: potency means the concentration at half of the fitted maximal effect; nearly all actives have a fitted effect of over 60% in size
Summary of the method: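 Inhibition of CYP2C9 is scored as loss of luminescence, with 57uM sulphaphenazole defining 100% inhibition. Substrate Luciferin-H is used at 100uM, equal to its KM; enzyme at 10nM in 25mM KPO4, 60 min at 37C with NADPH regeneration.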

[6] = target: Cytochrome P450 3A4 (Homo sapiens) (UniProt P08684); experiment: qHTS Assay for Inhibitors and Substrates of Cytochrome P450 3A4 (AID 884); further: potency means the concentration at half of the fitted maximal effect; nearly all actives have a fitted effect of over 50% in size
Summary of the method: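 Luminescent readout of luciferin produced by CYP3A4 (20 nM) dealkylation of Luciferin-PPXE, 25 uM (its KM). NADPH-driven reaction ran 60 min at RT after 10 min compound preincubation; data scaled to 57 uM ketoconazole as 100% inhibition.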

[7] = target: Cytochrome P450 3A4 (Homo sapiens) (UniProt P08684); experiment: qHTS Assay for Activators of Cytochrome P450 3A4 (AID 885); further: nearly all actives have a fitted effect of over 65% in size
Summary of the method: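 Activators are scored by enhanced luminescence from CYP3A4 conversion of luciferin-PPXE (25uM, equal to KM) to luciferin, after 60 min at RT with an NADPH-regenerating system.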

[8] = target: Cytochrome P450 2D6 (Homo sapiens) (UniProt P10635); experiment: qHTS Assay for Inhibitors and Substrates of Cytochrome P450 2D6 (AID 891); further: potency means the concentration at half of the fitted maximal effect; nearly all actives have a fitted effect of over 60% in size
Summary of the method: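 Luminescent read-out of luciferin formed by 5 nM human CYP2D6 demethylating 30 uM Luciferin-ME EGE (Km level) over 60 min at room temperature after NADPH regeneration addition. Data normalized to full inhibition by 1.43 uM quinidine.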

[9] = target: Cytochrome P450 2C19 (Homo sapiens) (UniProt P33261); experiment: qHTS Assay for Inhibitors and Substrates of Cytochrome P450 2C19 (AID 899)
Summary of the method: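 5nM enzyme + 10uM Luciferin-H EGE (=KM), 50mM KPO4; cpd pin-transferred, 10 min 37C; NADPH regen, 60 min 37C; stopped w/ luciferin detection reagent, 20 min; luminescence. Normalized to 57uM ketoconazole (AC100).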

[10] = qHTS Assay for Identification of Small Molecule Antagonists for Thrombopoietin (TPO) Signaling Pathway (AID 918); details: TPO-dependent cell signaling reporter, antagonist mode
Summary of the method: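 Antagonist mode at EC50 TPO (26 pM) in IL-3-free medium; murine Ba/F3 cells with human TPO receptor and GPIIb-promoter luciferase, 24 hrs at 37 C before luminescent detection.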

[11] = target: DNA repair nuclease/redox regulator APEX1 (Homo sapiens) (UniProt P27695); experiment: qHTS Validation Assay for Inhibitors of the Human Apurinic/apyrimidinic Endonuclease 1 (APE1) (AID 1705; further: potency means the concentration at half of the fitted maximal effect)
Summary of the method: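 qHTS, 1536-well. APE1 + cpd 15 min RT → 50 nM TAMRA/BHQ-2 THF-abasic dsDNA substrate → kinetic fluorescence, 3 reads/60 s; delta(read3−read1) = reaction progress. No-enzyme buffer = negative control.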

[12] = Counterscreen for APE1 Inhibitors: Fluorescent Dye Displacement Validation Assay (AID 1707); further: potency means the concentration at half of the fitted maximal effect
Summary of the method: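 Endpoint fluorescence read at 480 nm excitation / 540 nm emission; DNA-binding compounds lower signal by displacing 250 nM Thiazole Orange from 50 nM dsDNA containing a tetrahydrofuran abasic site, Tris-HCl pH7.5 buffer with NaCl and MgCl2.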

[13] = qHTS for differential inhibitors of proliferation of Plasmodium falciparum line 7G8 (AID 1815);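 further: potency means the concentration at half of the fitted maximal effect; parasite growth measured after three days of incubation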
[14] = qHTS for differential inhibitors of proliferation of Plasmodium falciparum line W2 (AID 1883); details: Potency: Plasmodium falciparum W2 proliferation inhibition;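 further: potency means the concentration at half of the fitted maximal effect; parasites grown with compound for 72 h before lysis and staining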
[15] = target: DNA polymerase III PolC-type (Bacillus subtilis (strain 168)) (UniProt P13267); experiment: qHTS Validation Assay for the Inhibitors of DNA Replication in Gram-Positive Bacteria (AID 485295); further: potency means the concentration at half of the fitted maximal effect
Summary of the method: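 First, compound is mixed with the reconstituted replication complex and held at room temperature. Next, circular single-stranded M13Gori with nucleotides starts synthesis. Finally, PicoGreen in EDTA halts the reaction and stains double-stranded product for fluorescence reading.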

[16] = target: M-phase phosphoprotein 8 (Homo sapiens) (UniProt Q99549); experiment: qHTS Validation Assay for Inhibitors for MPP8 Chromodomain Interactions with Methylated Histone Tails (AID 488949); further: potency means the concentration at half of the fitted maximal effect; nearly all actives have a fitted effect of over 55% in size
Summary of the method: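 50 nM MPP8 + 50 nM b-H3K9me3 peptide, PBS pH 7.4/0.01% Tween-20, 30 min RT; + cpd 30 min RT; + AlphaScreen donor/Ni-chelate acceptor beads 10 ug/mL final, 30 min dark; luminescence read.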

[17] = target: Chromobox protein homolog 1 (Homo sapiens) (UniProt P83916); experiment: qHTS Validation Assay for Inhibitors of HP1-beta Chromodomain Interactions with Methylated Histone Tails (AID 488953); further: potency means the concentration at half of the fitted maximal effect; nearly all actives have a fitted effect of over 50% in size
Summary of the method: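 Compounds pinned into a preassembled complex of HP1-beta and trimethyl-K9 histone H3(1-18) biotin peptide (50 nM each; PBS pH 7.4, 0.01% Tween-20). After 30 min, bead-based AlphaScreen detection followed.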

[18] = qHTS assay for small molecule agonists of retinoid X receptor alpha signaling (AID 588544; calls by dose curve); details: HEK293T RXRa-UAS-bla, beta-lactamase reporter, 18 h; 530 nm emission
[19] = target: Retinoic acid receptor RXR-alpha (Homo sapiens) (UniProt P19793); experiment: as above
[20] = qHTS assay for small molecule agonists of the antioxidant response element (ARE) signaling pathway (AID 651741; active means well fitted activation curve with a large enough effect in the signal ratio; the % refers to the signal ratio; further: potency means the concentration at half of the fitted maximal effect)
Summary of the method: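 Agonist activity is measured as ARE-driven beta-lactamase expression in a stable HepG2 reporter line, using 16 h compound treatment at 37 C and a FRET substrate fluorescence readout after 2 h.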

[21] = qHTS assay for small molecule activators of the p53 signaling pathway (AID 651743; active means well fitted activation curve with a large enough effect in the signal ratio, not every such curve was filed as active; the % refers to the signal ratio; further: potency means the concentration at half of the fitted maximal effect); details: HCT-116 p53RE-bla, beta-lactamase FRET ratio, 16 h; activation: stronger effect = higher value
Summary of the method: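 A beta-lactamase reporter under p53 response element control, stably carried by HCT-116 cells, reported pathway activation. Test compounds were applied for 16 hours at 37 C, and fluorescence was measured 2 hours after adding the B/G FRET substrate.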

[22] = qHTS assay for small molecule disruptors of the mitochondrial membrane potential - 1 hr assay (AID 651754; calls by dose curve; further: potency means the concentration at half of the fitted maximal effect; nearly all actives have a fitted effect of over 35% in size)
Summary of the method: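 In this qHTS format, a 1 hr compound treatment of HepG2 cells precedes Mito-MPS staining, and membrane potential is judged from aggregate (red) against monomer (green) fluorescence intensity.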

[23] = qHTS assay for small molecule disruptors of the mitochondrial membrane potential - 5 hr assay (AID 651755; calls by dose curve; further: potency means the concentration at half of the fitted maximal effect; nearly all actives have a fitted effect of over 40% in size)
Summary of the method: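 Membrane-potential dye readout: red aggregate (540 ex/590 em) versus green monomer (490 ex/535 em) fluorescence after 30 min dye loading, following 5 hr compound exposure at 37C of overnight-plated HepG2 cells.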

[24] = qHTS assay to identify small molecules that stimulate interleukin-8 (IL-8) secretion (AID 651758; active means well fitted activation curve with a large enough effect in the signal ratio; the % refers to the signal ratio; further: potency means the concentration at half of the fitted maximal effect)
Summary of the method: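 Secreted IL-8 measured homogeneously by TR-FRET (two labelled anti-IL-8 antibodies, 1-3 h at room temperature) after a 16 h, 37 C compound treatment of THP-1 cells at 2000 cells/well.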

[25] = qHTS assay for environmental chemicals that activate the Aryl hydrocarbon Receptor (AhR) signaling pathway (AID 651777); details: 1A2-DRE human hepatoma cells, luciferase, 24 h; activation: stronger effect = higher value; further: potency means the concentration at half of the fitted maximal effect; nearly all actives have a fitted effect of over 15% in size
Summary of the method: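 Human hepatoma 1A2-DRE cells, stably carrying a dioxin response element and CYP1A2 promoter driving luciferase, were exposed to compounds for 24 hr at 37 C and 5% CO2. Luciferase signal was then read after 30 min One-Glo at room temperature.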

[26] = target: Nuclear receptor ROR-gamma (Homo sapiens) (UniProt P51449); experiment: qHTS assay for small molecule antagonists of the retinoid-related orphan receptor gamma (ROR-gamma) signaling pathway (AID 651802)
Summary of the method: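 Doxycycline-induced reporter activity in engineered CHO cells (TET-inducible ROR, RORE-LUC) was measured by luminescence after 16hr compound exposure at 37C.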

[27] = target: Arylsulfatase A (Homo sapiens) (UniProt P15289); experiment: qHTS screen for enhancers of Arylsulfatase A (ASA1): LOPAC Validation Assay (AID 720538)
Summary of the method: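 MLD patient fibroblasts (SV40, ASA-I179S), 1536-well; adhere 6 hrs; cpd 48h, 37 degree C, 5% CO2; pNCS 0.5mM final in lysis buffer, 14h RT; stop 1N NaOH final; fluor. Ex525/Em598.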

Cytochrome P450 3A4 (Homo sapiens), sequence (P08684 whole entry, looked up): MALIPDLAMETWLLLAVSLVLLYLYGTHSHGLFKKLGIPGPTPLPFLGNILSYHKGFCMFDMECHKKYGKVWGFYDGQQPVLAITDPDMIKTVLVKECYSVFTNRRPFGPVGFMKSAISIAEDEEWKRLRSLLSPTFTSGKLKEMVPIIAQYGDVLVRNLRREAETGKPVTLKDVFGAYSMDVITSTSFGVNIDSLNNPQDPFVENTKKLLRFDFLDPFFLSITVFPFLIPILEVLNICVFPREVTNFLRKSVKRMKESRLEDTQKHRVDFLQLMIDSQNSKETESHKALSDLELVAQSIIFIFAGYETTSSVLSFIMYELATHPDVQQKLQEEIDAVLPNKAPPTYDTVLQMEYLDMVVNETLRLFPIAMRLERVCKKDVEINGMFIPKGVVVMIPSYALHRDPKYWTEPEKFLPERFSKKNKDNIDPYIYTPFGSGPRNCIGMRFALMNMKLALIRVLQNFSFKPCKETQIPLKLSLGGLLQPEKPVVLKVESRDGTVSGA
DNA polymerase III PolC-type (Bacillus subtilis (strain 168)), sequence (P13267 whole entry, looked up): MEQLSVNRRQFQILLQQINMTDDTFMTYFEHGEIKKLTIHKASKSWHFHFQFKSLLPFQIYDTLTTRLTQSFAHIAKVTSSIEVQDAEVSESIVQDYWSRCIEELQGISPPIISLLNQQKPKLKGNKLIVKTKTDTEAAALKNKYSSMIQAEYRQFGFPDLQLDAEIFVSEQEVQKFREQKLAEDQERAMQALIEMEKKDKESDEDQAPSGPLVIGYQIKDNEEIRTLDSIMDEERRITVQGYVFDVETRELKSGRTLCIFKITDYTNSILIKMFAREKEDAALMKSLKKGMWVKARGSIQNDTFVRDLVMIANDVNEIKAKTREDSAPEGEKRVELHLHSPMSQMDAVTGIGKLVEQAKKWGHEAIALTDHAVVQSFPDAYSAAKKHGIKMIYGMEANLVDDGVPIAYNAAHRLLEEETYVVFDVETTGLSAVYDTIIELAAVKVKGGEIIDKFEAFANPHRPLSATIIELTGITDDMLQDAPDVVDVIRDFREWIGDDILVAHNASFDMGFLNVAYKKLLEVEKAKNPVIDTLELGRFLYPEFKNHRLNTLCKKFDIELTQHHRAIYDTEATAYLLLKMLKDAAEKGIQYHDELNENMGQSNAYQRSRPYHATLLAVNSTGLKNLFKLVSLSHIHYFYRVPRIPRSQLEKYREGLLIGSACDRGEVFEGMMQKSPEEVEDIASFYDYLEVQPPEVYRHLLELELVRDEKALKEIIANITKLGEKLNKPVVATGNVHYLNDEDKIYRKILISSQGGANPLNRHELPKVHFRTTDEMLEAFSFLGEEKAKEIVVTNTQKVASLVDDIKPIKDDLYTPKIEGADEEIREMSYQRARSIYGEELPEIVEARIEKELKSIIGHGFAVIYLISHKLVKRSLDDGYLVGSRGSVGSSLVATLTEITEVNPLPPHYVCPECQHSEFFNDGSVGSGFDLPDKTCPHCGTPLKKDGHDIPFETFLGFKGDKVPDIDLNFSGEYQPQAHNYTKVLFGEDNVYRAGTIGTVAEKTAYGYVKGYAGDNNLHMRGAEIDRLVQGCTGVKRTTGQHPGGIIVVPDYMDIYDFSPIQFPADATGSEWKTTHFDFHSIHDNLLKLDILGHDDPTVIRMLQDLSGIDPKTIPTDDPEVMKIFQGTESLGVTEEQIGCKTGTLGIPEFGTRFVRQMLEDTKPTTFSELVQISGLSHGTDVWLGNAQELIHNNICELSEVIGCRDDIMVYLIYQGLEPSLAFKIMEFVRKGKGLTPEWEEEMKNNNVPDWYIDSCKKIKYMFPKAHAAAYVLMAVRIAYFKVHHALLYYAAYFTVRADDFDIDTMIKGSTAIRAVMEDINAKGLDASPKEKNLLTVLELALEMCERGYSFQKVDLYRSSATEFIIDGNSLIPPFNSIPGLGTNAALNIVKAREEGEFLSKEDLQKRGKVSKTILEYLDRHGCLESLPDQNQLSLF
DNA repair nuclease/redox regulator APEX1 (Homo sapiens), sequence (P27695 whole entry, looked up): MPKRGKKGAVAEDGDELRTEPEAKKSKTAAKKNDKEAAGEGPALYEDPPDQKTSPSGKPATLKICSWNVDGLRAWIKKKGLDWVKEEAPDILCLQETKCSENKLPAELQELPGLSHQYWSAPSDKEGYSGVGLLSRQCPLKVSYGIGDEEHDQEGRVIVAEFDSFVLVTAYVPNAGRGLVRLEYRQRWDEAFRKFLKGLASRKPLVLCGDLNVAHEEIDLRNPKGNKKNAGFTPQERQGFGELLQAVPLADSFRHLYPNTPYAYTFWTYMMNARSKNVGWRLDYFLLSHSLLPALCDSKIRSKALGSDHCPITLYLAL
Cytochrome P450 2C19 (Homo sapiens), sequence (P33261 whole entry, looked up): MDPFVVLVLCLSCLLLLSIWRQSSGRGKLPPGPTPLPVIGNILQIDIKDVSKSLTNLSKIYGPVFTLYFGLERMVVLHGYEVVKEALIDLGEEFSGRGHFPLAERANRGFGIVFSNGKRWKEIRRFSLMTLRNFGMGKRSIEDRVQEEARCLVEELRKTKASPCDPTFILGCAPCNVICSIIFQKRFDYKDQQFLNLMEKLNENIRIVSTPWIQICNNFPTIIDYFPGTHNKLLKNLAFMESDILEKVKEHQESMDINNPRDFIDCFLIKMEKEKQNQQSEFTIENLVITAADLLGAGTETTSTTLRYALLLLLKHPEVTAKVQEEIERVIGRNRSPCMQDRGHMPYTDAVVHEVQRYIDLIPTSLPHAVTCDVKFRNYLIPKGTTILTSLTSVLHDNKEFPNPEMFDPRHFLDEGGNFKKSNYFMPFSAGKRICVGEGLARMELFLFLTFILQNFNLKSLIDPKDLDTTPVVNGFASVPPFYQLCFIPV
Nuclear receptor ROR-gamma (Homo sapiens), sequence (P51449 whole entry, looked up): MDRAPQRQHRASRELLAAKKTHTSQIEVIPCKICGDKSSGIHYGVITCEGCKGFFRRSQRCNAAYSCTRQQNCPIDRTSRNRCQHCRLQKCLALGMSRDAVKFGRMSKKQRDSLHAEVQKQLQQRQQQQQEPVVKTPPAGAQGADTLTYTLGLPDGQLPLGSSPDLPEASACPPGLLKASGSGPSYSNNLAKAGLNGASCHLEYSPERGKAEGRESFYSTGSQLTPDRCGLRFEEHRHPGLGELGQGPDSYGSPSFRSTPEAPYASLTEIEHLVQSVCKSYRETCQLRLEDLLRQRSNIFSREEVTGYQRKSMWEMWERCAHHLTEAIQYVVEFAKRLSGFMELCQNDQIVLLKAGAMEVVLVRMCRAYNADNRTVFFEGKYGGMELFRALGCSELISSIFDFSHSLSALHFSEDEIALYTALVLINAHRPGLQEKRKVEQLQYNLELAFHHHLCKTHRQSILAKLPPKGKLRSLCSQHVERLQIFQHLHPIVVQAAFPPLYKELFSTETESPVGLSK
M-phase phosphoprotein 8 (Homo sapiens), sequence (Q99549 whole entry, looked up): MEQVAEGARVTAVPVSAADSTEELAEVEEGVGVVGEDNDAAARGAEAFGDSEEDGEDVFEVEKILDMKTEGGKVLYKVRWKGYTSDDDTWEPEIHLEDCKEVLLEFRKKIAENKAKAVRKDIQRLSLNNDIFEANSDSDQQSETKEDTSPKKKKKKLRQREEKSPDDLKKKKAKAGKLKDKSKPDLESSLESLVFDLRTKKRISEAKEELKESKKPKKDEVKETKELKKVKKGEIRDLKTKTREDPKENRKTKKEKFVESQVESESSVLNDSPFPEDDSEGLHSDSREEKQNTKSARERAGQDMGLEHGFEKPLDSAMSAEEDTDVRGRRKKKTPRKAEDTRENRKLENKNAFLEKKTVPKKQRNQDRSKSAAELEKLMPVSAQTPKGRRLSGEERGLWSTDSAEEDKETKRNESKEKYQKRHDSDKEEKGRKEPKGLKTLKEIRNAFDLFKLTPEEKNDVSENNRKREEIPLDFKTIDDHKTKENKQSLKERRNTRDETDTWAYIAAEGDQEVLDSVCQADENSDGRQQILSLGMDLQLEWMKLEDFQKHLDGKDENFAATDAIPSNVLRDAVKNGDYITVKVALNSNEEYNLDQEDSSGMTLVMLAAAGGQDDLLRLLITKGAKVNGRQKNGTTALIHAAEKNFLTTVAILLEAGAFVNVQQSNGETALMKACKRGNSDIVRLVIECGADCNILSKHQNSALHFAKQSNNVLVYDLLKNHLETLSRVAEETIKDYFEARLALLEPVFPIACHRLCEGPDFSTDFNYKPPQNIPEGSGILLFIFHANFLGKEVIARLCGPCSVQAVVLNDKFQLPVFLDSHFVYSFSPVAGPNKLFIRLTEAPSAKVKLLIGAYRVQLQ
Retinoic acid receptor RXR-alpha (Homo sapiens), sequence (P19793 whole entry, looked up): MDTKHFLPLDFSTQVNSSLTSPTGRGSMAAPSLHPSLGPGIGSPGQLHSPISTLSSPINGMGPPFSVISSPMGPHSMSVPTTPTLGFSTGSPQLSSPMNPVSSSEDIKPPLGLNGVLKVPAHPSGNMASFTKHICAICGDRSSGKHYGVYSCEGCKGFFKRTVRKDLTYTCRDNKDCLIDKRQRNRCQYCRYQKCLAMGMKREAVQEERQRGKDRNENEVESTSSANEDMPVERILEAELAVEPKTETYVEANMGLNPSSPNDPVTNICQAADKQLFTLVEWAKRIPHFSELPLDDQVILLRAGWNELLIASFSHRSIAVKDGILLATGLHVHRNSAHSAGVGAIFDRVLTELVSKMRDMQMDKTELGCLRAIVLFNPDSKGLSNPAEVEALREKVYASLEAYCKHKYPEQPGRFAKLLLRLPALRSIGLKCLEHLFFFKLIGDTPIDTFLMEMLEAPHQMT
Chromobox protein homolog 1 (Homo sapiens), sequence (P83916 whole entry, looked up): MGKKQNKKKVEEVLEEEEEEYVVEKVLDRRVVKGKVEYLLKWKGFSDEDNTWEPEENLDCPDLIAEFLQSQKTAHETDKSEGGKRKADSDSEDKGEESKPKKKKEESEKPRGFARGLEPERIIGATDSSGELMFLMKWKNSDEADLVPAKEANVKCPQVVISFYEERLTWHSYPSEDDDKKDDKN

Clc1cccc(-n2nnnc2NCc2ccccc2Oc2ccccn2)c1Cl
inactive: Potency [1] | Potency [2] | Potency [3] | Potency [4] | Potency (CRL-7250)

Cc1cc(O)c2c(c1)C(=O)c1cc(O)cc(O)c1C2=O
active: Potency [5] 7.94 µM | Potency [6] 10 µM | Potency [8] 12.6 µM | Potency [9] 7.94 µM | Potency [10] 12.6 µM | Potency [11] 35.5 µM | Potency [12] 28.2 µM | Potency [13] 11.2 µM | Potency [14] 14.1 µM | Potency [15] 23.8 µM | Potency [16] 10.6 µM | Potency [17] 22.4 µM | Potency [20] 9.69 µM and 18.8 µM | Potency [21] 15.8 µM and 22.4 µM | Potency [22] 2.98 µM | Potency [23] 3.76 µM | Potency [24] 66.8 µM | Potency [25] 44.7 µM | Potency [26] 42.2 µM
21.4%: max response [18]
inactive: Potency [7] | outcome [19] | Potency [27]
